Source: PubChem BioAssay (Tox21)
Inconclusive results are not listed. Active and inactive are the calls of the source. The call rests on the fitted dose curve; in most records, active means well fitted curve in the direction sought with a large enough effect in the repeat runs; inconclusive means weak or mixed curves; inactive means no such curve, though single readings can be large; an effect the other way counts as inactive or inconclusive.

Legend:
[1] = qHTS RealTime-Glo MT Cell Viability Assay in HepG2 cells - 24 hour (AID 1224867); further: nearly all actives have a fitted effect of over 50% in size
How it was run: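 Real-time, nonlytic viability: 600 HepG2 cells/well mixed with NanoLuc enzyme plus prosubstrate; 5 h settle, compound (DMSO) added by pintool; luminescence monitored over 40 h at 37 C.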

[2] = qHTS RealTime-Glo MT Cell Viability Assay in HEK293 cells - 32 hour (AID 1224868); further: top concentration of the series differs between compounds; nearly all actives have a fitted effect of over 50% in size
How it was run: (§1)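 Cells + reagent dispensed (600 cells/well, HEK293) → 5 h at 37 C/5% CO2 → 23 nL compound in DMSO pinned → 40 h at 37 C → luminescence read at 0, 8, 16, 24, 32, 40 h.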

[3] = A CellTox Green Cytotoxicity Assay to monitor cytotoxicity in HEK293 cells - 0 hour (AID 1224869); further: nearly all actives have a fitted effect of over 50% in size
How it was run: (§2)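 HEK293 cells premixed with CellTox Green dye were seeded at 600 cells/well and left 5 h at 37 C/5% CO2 before pin transfer of 23 nL compound in DMSO. Fluorescence from dye bound to dead-cell DNA was read during 40 h treatment.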

[4] = qHTS RealTime-Glo MT Cell Viability Assay in HepG2 cells - 40 hour (AID 1224870); further: nearly all actives have a fitted effect of over 50% in size
How it was run: (§3)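 HepG2 cells (600/well) mixed with RealTime-Glo MT reagent, settled 5 h at 37 C/5% CO2 before compound addition. Nonlytic NanoLuc luminescence from viable-cell prosubstrate reduction read repeatedly during 40 h treatment at 37 C.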

[5] = A CellTox Green Cytotoxicity Assay to monitor cytotoxicity in HEK293 cells - 40 hour (AID 1224871); further: nearly all actives have a fitted effect of over 45% in size
How it was run: as §2

[6] = qHTS RealTime-Glo MT Cell Viability Assay in HEK293 cells - 16 hour (AID 1224872)
How it was run: as §1

[7] = qHTS RealTime-Glo MT Cell Viability Assay in HepG2 cells - 8 hour (AID 1224873); further: nearly all actives have a fitted effect of over 55% in size
How it was run: as §3

[8] = qHTS RealTime-Glo MT Cell Viability Assay in HEK293 cells - 40 hour (AID 1224874); details: RealTime-Glo luminescence; max response: stronger effect = lower value; further: nearly all actives have a fitted effect of over 50% in size
How it was run: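 HEK293 cells mixed with RealTime-Glo reagents (NanoLuc plus cell-permeant prosubstrate) at 600 cells/well, preincubated 5 h at 37 C/5% CO2, then given 23 nL compound in DMSO. Nonlytic luminescence from viable cells was read at 0, 8, 16, 24, 32 and 40 h.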

[9] = A CellTox Green Cytotoxicity Assay to monitor cytotoxicity in HEK293 cells - 24 hour (AID 1224875); further: series mostly up to about 77 µM; nearly all actives have a fitted effect of over 45% in size
How it was run: as §2

[10] = A CellTox Green Cytotoxicity Assay to monitor cytotoxicity in HepG2 cells - 16 hour (AID 1224876); further: nearly all actives have a fitted effect of over 45% in size
How it was run: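 HepG2 cells were seeded together with the CellTox Green dye at 600 cells/well, left 5 h at 37 C/5% CO2, then given compounds in DMSO. Fluorescence from dye bound to dead-cell DNA was read repeatedly over 40 h of treatment at 37 C.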
On the % scale 0 is the no-effect control and ±100 the full control effect.

CN(C)CCOC(=O)C(c1ccccc1)C1(O)CCCC1 (stereo not drawn)
inactive: outcome [1] | Potency [2] | Potency [3] | outcome [4] | Potency [5] | Potency [6] | outcome [7] | max response [8] -2.33% | Potency [9] | Potency [10]

O=C(Cl)c1ccccc1[N+](=O)[O-]
inactive: outcome [1] | Potency [2] | Potency [3] | outcome [4] | Potency [5] | Potency [6] | outcome [7] | max response [8] 9.73% | Potency [9] | Potency [10]

CCCCOC(=O)C(C)O (stereo not drawn)
inactive: outcome [1] | Potency [2] | Potency [3] | outcome [4] | Potency [5] | Potency [6] | outcome [7] | max response [8] 11.1% | Potency [9] | Potency [10]

CCC(=O)Oc1ccc2c(c1)CC[C@@H]1[C@@H]2CC[C@@]2(C)[C@H]1C[C@@H](OC(=O)CC)[C@@H]2OC(=O)CC
inactive: outcome [1] | Potency [2] | Potency [3] | outcome [4] | Potency [5] | Potency [6] | outcome [7] | max response [8] -0.818%

COS(=O)(=O)O
inactive: outcome [1] | Potency [2] | Potency [3] | outcome [4] | Potency [5] | Potency [6] | outcome [7] | max response [8] -1.57%

O=C[O][Al]([O]C=O)[O]C=O
inactive: outcome [1] | Potency [2] | Potency [3] | outcome [4] | Potency [5] | Potency [6] | outcome [7] | max response [8] 5.61% | Potency [9] | Potency [10]

COC(C)(OC)OC
inactive: outcome [1] | Potency [2] | Potency [3] | outcome [4] | Potency [5] | Potency [6] | outcome [7] | max response [8] 5.48% | Potency [9] | Potency [10]

CCCCCCCCCCCCCCCCCCOCCO
inactive: activity change, negative = cytotoxicity [1] -2.19% [at 15.8 µM] | activity change, negative = cytotoxic [2] -2.29% [at 15.8 µM] | cytotoxicity [3] 1.2% [at 15.8 µM] | activity change, negative = cytotoxic [4] -6.69% [at 15.8 µM] | cytotoxicity increase [5] 8.77% [at 15.8 µM] | activity change, negative = cytotoxicity [6] -4.86% [at 15.8 µM] | viability change, negative = cytotoxic [7] -3.15% [at 15.8 µM] | max response [8] -1.04% | activity change [9] 5.76% [at 15.8 µM, stronger effect = higher value] | cytotoxicity increase [10] 0.179% [at 15.8 µM]

CC1OCCC1=O (stereo not drawn)
inactive: outcome [1] | Potency [2] | Potency [3] | outcome [4] | Potency [5] | Potency [6] | outcome [7] | max response [8] 3.12% | Potency [9] | Potency [10]

Cc1cc(-c2ccccc2)nnc1NCCN1CCOCC1
inactive: outcome [1] | Potency [2] | Potency [3] | outcome [4] | Potency [5] | Potency [6] | outcome [7] | max response [8] -1.81% | Potency [9] | Potency [10]

COP(=O)(O)OP(=O)(O)OC
inactive: outcome [1] | Potency [2] | Potency [3] | outcome [4] | Potency [5] | Potency [6] | outcome [7] | max response [8] 5.3% | Potency [9] | Potency [10]

CCN(CC)CCN
inactive: outcome [1] | Potency [2] | Potency [3] | outcome [4] | Potency [5] | Potency [6] | outcome [7] | max response [8] 2.52% | Potency [9] | Potency [10]

C=CCCCC
inactive: outcome [1] | Potency [2] | Potency [3] | outcome [4] | Potency [5] | Potency [6] | outcome [7] | max response [8] 10.8% | Potency [9] | Potency [10]

CN1C[C@@H]2C[C@H]1CN2c1cc2c(cc1F)c(=O)c(C(=O)O)cn2C1CC1
inactive: activity change, negative = cytotoxicity [1] 5.55% [at 15.8 µM] | activity change, negative = cytotoxic [2] 9.47% [at 15.8 µM] | cytotoxicity [3] -0.324% [at 15.8 µM] | activity change, negative = cytotoxic [4] 1.94% [at 15.8 µM] | cytotoxicity increase [5] -7.03% [at 15.8 µM] | activity change, negative = cytotoxicity [6] 1.79% [at 15.8 µM] | viability change, negative = cytotoxic [7] 8.97% [at 15.8 µM] | max response [8] 11.1% | activity change [9] -6.09% [at 15.8 µM, stronger effect = higher value] | cytotoxicity increase [10] 2.35% [at 15.8 µM]

Cn1c(=O)c2c(ncn2CCO)n(C)c1=O
inactive: outcome [1] | Potency [2] | Potency [3] | outcome [4] | Potency [5] | Potency [6] | outcome [7] | max response [8] 3.56%

CC(=O)O[Si](C)(OC(C)=O)OC(C)=O
inactive: outcome [1] | Potency [2] | Potency [3] | outcome [4] | Potency [5] | Potency [6] | outcome [7] | max response [8] 7.61% | Potency [9] | Potency [10]

CC1=C(C(=O)O)N2C(=O)[C@@H](NC(=O)[C@H](N)C3=CCC=CC3)[C@H]2SC1
inactive: outcome [1] | Potency [2] | Potency [3] | outcome [4] | Potency [5] | Potency [6] | outcome [7] | max response [8] 0.914% | Potency [9] | Potency [10]

Fc1ccccc1
inactive: outcome [1] | Potency [2] | Potency [3] | outcome [4] | Potency [5] | Potency [6] | outcome [7] | max response [8] 13.3% | Potency [9] | Potency [10]

OC[C@@H](O)C(O)[C@@H](O)CO (stereo partly drawn)
inactive: outcome [1] | Potency [2] | Potency [3] | outcome [4] | Potency [5] | Potency [6] | outcome [7] | max response [8] -0.153% | Potency [9] | Potency [10]

CC/C=C\CCOC(=O)c1ccccc1O
inactive: outcome [1] | Potency [2] | Potency [3] | outcome [4] | Potency [5] | Potency [6] | outcome [7] | max response [8] 19.1% | Potency [9]

O/N=C/C=N/O
inactive: outcome [1] | Potency [2] | Potency [3] | outcome [4] | Potency [5] | Potency [6] | outcome [7] | max response [8] 0.715% | Potency [9] | Potency [10]

Cc1ccnc(N)c1
inactive: outcome [1] | Potency [2] | Potency [3] | outcome [4] | Potency [5] | Potency [6] | outcome [7] | max response [8] -4.39% | Potency [9] | Potency [10]
